Source: PubChem
Rows were chosen to be rich in hits. Some 2.9% of all compounds tested hit in one or more screens of this group.
TSHR antagonist: blocks TSH signaling through the human TSH receptor | TSHR-expressing cells, TSH-stimulated cAMP HTRF, 2 h; hits give low values | activity change, negative = inhibition, % at 11.5 µM | 330,000 compounds, 0.2% hits;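 active = activity change below a set negative limit, meaning inhibition stronger than a set level, cut at about -70% in these data; inconclusive = activity change between two set negative limits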; also: % is scaled to controls: 0 for no effect and ±100 for the full control effect
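Inhibition of cAMP made by TSHR-expressing cells under TSH stimulation (4nM final, EC80; 2 h, 37 deg C) is quantified with a one-step lysis HTRF kit, anti-cAMP cryptate versus cAMP-d2.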
DRD3 agonist: D3 dopamine receptor (human) agonism; P35462; D3R DiscoveRx beta-arrestin cells, luminescence, 90 min; max activation, %; 410,000 compounds, 0.58% hits; in the data active = max activation above about 30%; also: 0% is about no effect
Target sequence (P35462 whole entry, looked up): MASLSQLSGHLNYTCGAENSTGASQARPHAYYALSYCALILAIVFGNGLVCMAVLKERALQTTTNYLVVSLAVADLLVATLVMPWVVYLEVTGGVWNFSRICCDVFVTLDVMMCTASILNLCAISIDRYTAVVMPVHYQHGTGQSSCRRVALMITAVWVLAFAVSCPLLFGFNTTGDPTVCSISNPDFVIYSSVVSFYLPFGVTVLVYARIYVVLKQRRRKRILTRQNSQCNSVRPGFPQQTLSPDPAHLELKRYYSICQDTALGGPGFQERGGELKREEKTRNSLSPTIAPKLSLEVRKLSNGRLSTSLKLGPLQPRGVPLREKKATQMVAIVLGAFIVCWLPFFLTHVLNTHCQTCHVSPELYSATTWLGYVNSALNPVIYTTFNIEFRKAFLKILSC
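Agonist-mode cell screen: cells plated at 1500/well and incubated overnight at 37 °C, then exposed to library compounds for 90 min at 37 °C. Detection reagent was added for 30–60 min at room temperature, and luminescence was read.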
B2AR arrestin: recruits beta-arrestin to the human beta2-adrenergic receptor | P07550 | beta-arrestin recruitment to beta2AR, cell-based reporter | Potency, µM (doses to about 46.1 µM), inactives show top-dose activation, hits mostly activators | 330,000 compounds, 0.02% hits | AID 492947; active = well fitted activation curve with a large enough effect; inconclusive = small, poorly fitted or top-dose-only effect;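 also: potency is read from the fitted curve at half-maximal effect; 0% = DMSO controls and full agonism = EC100 isoproterenol or metaproterenol; nearly all actives have a fitted effect of over 65% in size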
D3 antag: D3 dopamine receptor (human) antagonism; P35462; 360,000 compounds, 2.5% hits; AID 652054; max response, negative = inhibition, %; D3R cells, DiscoveRx beta-arrestin luminescence, antagonist mode; hits give low values; in the data active = max response below about -50%; inconclusive = no clear call, values can overlap the other calls; also: % is scaled to controls: 0 for no effect and ±100 for the full control effect
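Cells plated overnight at 1500 cells/well, then exposed to library compounds with dopamine controls for 90 minutes at 37 degrees C. DiscoveRx reagent added for 30–60 minutes at room temperature; luminescence read, quantitative HTS format.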
An asterisk follows results filed as active; ? = inconclusive; nt = no result given.

SMILES	TSHR antagonist	DRD3 agonist	B2AR arrestin	D3 antag
O=c1cc(CN2CCOCC2)c2ccccc2o1	nt	42.8*	nt	21.1
Cc1cc(OCCOCCN2CCCC2)ccc1C(C)C	-6.1	-9.9	0.2%	-58.2*
O=C(/C=C/c1cccc(Br)c1)NC1CCN(Cc2ccccc2)CC1	3.3	-9.3	-0.9%	-60.8*
CC1CCc2c(sc(NC(=O)c3ccc(-c4ccccc4[N+](=O)[O-])o3)c2C#N)C1 (centres undefined)	3.5	-13.1	11.8%	-26.2
CN(C)c1ccc(-c2ccnc3c2CC(C)(C(=O)Nc2ccc(Cl)cc2)O3)cc1 (centres undefined)	nt	0.4	nt	-1.7
CCC(C)n1c(SCc2ccc(F)cc2Cl)nc2ccsc2c1=O (centres undefined)	nt	-12.1	nt	nt
Cc1cccn2c(Nc3ccc4c(c3)OCCO4)c(-c3ccc(Br)o3)nc12	nt	44.2*	nt	nt
O=[N+]([O-])c1ccc(N2CCN(Cc3ccccc3)CC2)c2c1no[n+]2[O-]	nt	-12.6	nt	-74.0*
COC(=O)c1ccccc1NC(=O)CSc1nnc2cc(C)c3cc(C)cc(C)c3n12	nt	5.3	nt	nt
Cc1oc(-c2cccs2)nc1CN1CCC(c2ccccc2)CC1	0.9	-27.1	-0.6%	-90.6*
CCC(c1nc2ccccc2[nH]1)n1c(-c2ccnc(Cl)c2)nc2ccccc21 (centres undefined)	nt	-11.1	nt	-74.6*
COc1cccc(NC(=O)/C(C#N)=C/c2c(C)n(Cc3ccc(Cl)cc3)c3ccccc23)c1	nt	0.9	nt	nt
COc1ccc(-c2nnc(SCC(=O)Nc3ccc(Cl)cc3)n2C)cc1	-13.6	-6.1	-0.6%	-57.1*
CC(C)C#Cc1ccc2c(c1)O[C@@H](CN(C)C(=O)c1cnccn1)[C@@H](C)CN([C@@H](C)CO)S2(=O)=O	nt	0.7	nt	-16.2
Cc1ccc(OCc2cc(C(=O)NC3CCCCC3)no2)cn1	-109.0*	10.3	0.5%	23.9
Cc1ccc(CCNC(=O)c2ccc(CSc3nc4ccncc4n3Cc3ccc(F)cc3)cc2)cc1	nt	-7.5	nt	nt
CC1Cc2cc(S(=O)(=O)N3CCN(c4ccccc4F)CC3)ccc2N1C(=O)C1CCC1 (centres undefined)	nt	-12.4	nt	nt
Cc1noc(C)c1S(=O)(=O)NC(=O)C1(C)CCN1C(=O)C1(c2ccc(Cl)cc2)CC1 (centres undefined)	nt	3.1	nt	-5.9
O=C(Nc1ccc2nn(-c3ccccc3)nc2c1)c1ccc(-c2cccc(Cl)c2)o1	nt	15.6	nt	nt
O=Cc1c(Sc2ccccn2)nc2ccccn2c1=O	8.1	2.7	-1.7%	-51.7*
Cc1ccc2cccc(NC(=O)c3ccc(-c4cccc(Cl)c4Cl)o3)c2n1	nt	-5.1	nt	nt
Cc1cccc(NC(=O)Cn2c(=O)n(CCC(=O)N3CCc4ccccc4C3)c(=O)c3ccccc32)c1	nt	-0.9	nt	nt
CC(=O)c1ccc(NC(=O)c2ccc(CN3C(=O)CCn4nc(C)cc43)cc2)cc1	nt	2.0	nt	nt
Cc1ccc(C)c(CN2CCC(CNC(=O)Nc3ccc(F)c(Cl)c3)CC2)c1	-0.7	-20.8	0.0%	-66.2*
COc1cc(OC)c(OC)cc1CN1CCc2nc(Nc3ccc4c(c3)OCCO4)ncc2C1	nt	-13.8	nt	nt
SMILES	TSHR antagonist	DRD3 agonist	B2AR arrestin	D3 antag
CC1CCN(C(=O)Cn2c(SCC(=O)Nc3ccc(F)cc3)nc3ccccc32)CC1	nt	1.4	nt	nt
Oc1ccc(Cl)cc1CNCc1ccc(F)cc1	-1.8	-42.8	0.3%	-81.2*
Cn1c(CN2CCCC2)nc2cc(NC(=O)COc3ccc(Cl)cc3)ccc21	0.2	-29.9	0.3%	-69.0*
CCCCNCCCCOc1ccccc1	-6.4	-23.1	0.2%	?
Cc1ccc(C(=O)N2CCN(Cc3ccc4c(c3)OCO4)CC2)c(Cl)c1	-19.7	-23.7	-0.8%	-86.3*
CCC(=O)NC(Nc1sc2c(c1C(=O)OC)CCC2)C(Cl)(Cl)Cl (centres undefined)	-72.0*	12.2	3.5%	3.4
Fc1ccc(-n2cc(CNCCc3ccccn3)c(-c3ccccc3Cl)n2)cc1	-6.7	-39.2	-0.6%	-85.8*
O=C(Nc1sc2c(c1C(=O)NCC1CCCO1)CCC2)c1cc(=O)c2cc(Cl)ccc2o1 (centres undefined)	nt	5.7	nt	nt
Cc1cc2c(=O)c(C(=O)c3ccncc3)cn(CC(=O)Nc3cccc(C)c3C)c2cc1C	nt	-21.2	nt	nt
CC(=O)C1=C(C)NC(=O)NC1c1ccccc1OCC(=O)NCCc1ccccc1 (centres undefined)	1.6	4.6	-0.1%	-63.8*
COc1ccc(S(=O)(=O)Oc2ccc3ccccc3c2)cc1	-13.4	-8.5	-1.4%	-11.8
Cc1cc(C)cc(C(=O)Nc2ccc(-c3nc4ncccc4o3)cc2)c1	nt	-2.5	nt	nt
Cn1c(C(=O)N2CCN(c3ccc(Cl)cc3)CC2)cc2c(=O)[nH]c3ccccc3c21	-7.6	0.7	-0.8%	41.3
O=C(COc1ccccc1-c1nc(-c2ccccc2)no1)Nc1ccccc1[N+](=O)[O-]	nt	-3.3	nt	nt
O=C(NCc1cccnc1)c1nc(-c2ccc(C(F)(F)F)cc2)no1	-2.1	-4.4	0.0%	-59.1*
O=C(Nc1ccn(CCCNCC(c2ccccc2)c2ccccc2)c(=O)n1)OCc1ccccc1	nt	-8.1	nt	-29.7
Cc1c(CNC2CCCCC2)c(C(=O)O)c(C)n1Cc1ccccc1F	nt	-15.9	nt	nt
COc1ccc(OC)c(/C(O)=C/C(=O)C(=O)Nc2cc(C)ccc2OC)c1	0.2	-4.5	-0.4%	-56.6*
CSc1nc(-c2ccccc2)nc(N2CCN(C)CC2)c1C(C)=O	7.4	-22.9	-0.3%	-55.1*
Cc1ccc(-n2nc(C)c3c(C)cc(=O)n(CC(=O)Nc4cc(Cl)ccc4C)c32)cc1	nt	-21.9	nt	nt
Cc1ccccc1-n1nc(CO)c(C(=O)NCC(c2ccccc2)c2ccccc2)n1	nt	3.8	nt	nt
CN1CCN(Cc2cc(COCc3ccccc3)c3cccnc3c2O)CC1	-10.3	-12.7	2.51µM*	?
OCCC1CN(Cc2ccc(F)cc2Cl)CCN1CCc1ccccc1 (centres undefined)	-1.0	-17.6	-0.7%	-99.1*
Cc1ccc(C(=O)N2CCN(Cc3ccc4c(c3)OCO4)CC2)cc1C	-14.8	-24.6	-0.7%	-62.5*
Cc1ccc(O)c(NC(=O)c2ccc(Br)c(S(=O)(=O)N3CCCCC3)c2)c1	nt	-9.1	nt	nt
SMILES	TSHR antagonist	DRD3 agonist	B2AR arrestin	D3 antag
CN(CC(=O)N1CCOCC1)Cc1c(Cl)cccc1NC(=O)c1ccccc1	nt	-0.3	nt	nt
CCC1CCc2c(sc(NC(=O)C3CC=CCC3C(=O)O)c2C#N)C1 (centres undefined)	-20.2	32.6*	0.1%	0.0
O=[N+]([O-])c1cc(Br)cc(C=Nc2ccc3c(c2)OCO3)c1O	-8.1	-14.4	?	-78.3*
CCn1nnnc1SCC(=O)NNC(=O)C1CCCCC1	-1.1	-2.5	-0.2%	-80.2*
Cc1ccc(OCC(=O)Nc2ccc3nc(SCC(=O)N(C)c4ccccc4)sc3c2)cc1	nt	3.6	nt	nt
Cc1c(C(=O)NCc2cccc(Cl)c2)sc2nc[nH]c(=O)c12	nt	-11.2	nt	nt
COc1cc(NC(=O)CCN2CCN(Cc3ccccc3)CC2)cc(OC)c1	nt	-2.1	nt	-54.4*
